# Screening data: PubChem BioAssay, National Center for Advancing Translational Sciences (NCATS)
# Compounds with a hit are over-represented: about 1.1% of the library has one in this group of screens.
# AmpC detergent – inhibitors of E. coli AmpC beta-lactamase with detergent; Potency, µM (titrated, usually from 114 µM), actives largely listed as inhibitors; 370,000 tested, 0.041% active; AID 485294; AmpC hydrolysis of nitrocefin, absorbance 480 nm, 0.01% Triton; P00811; also: nearly all actives have a fitted effect of over 25% in size
# Target sequence (P00811 whole entry, looked up): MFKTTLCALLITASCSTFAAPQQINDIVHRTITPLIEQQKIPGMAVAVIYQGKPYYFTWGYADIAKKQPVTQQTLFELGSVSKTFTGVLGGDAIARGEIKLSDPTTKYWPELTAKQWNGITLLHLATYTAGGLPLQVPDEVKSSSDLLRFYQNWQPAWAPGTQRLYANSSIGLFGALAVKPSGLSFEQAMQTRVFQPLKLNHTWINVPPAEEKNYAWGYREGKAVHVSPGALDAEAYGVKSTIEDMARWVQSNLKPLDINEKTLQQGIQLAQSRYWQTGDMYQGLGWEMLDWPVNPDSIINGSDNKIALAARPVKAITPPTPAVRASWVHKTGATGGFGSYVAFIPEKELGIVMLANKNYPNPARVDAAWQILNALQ
#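 20 mM phosphate pH 7.0 + 0.01% (detergent screen) or 0.0001% Triton X-100; 5.3 nM AmpC reagent; cpd preinc 15 min RT; nitrocefin (800 uM stock) to start; A480 q20 s × 4 min; Activity was normalised to no-enzyme and no-compound control wells.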
# Vaccinia Venus – inhibitors of vaccinia virus (Venus reporter). Potency, µM (titrated, usually from 36.5 µM), actives largely listed as inhibitors. 330,000 tested, 0.46% active. Vaccinia virus Venus reporter expression, fluorescence; calls by dose curve; tested in A549 cells; also: nearly all actives have a fitted effect of over 30% in size
# AmpC inh no detg – blocks E. coli AmpC beta-lactamase in detergent-free assay. P00811. AID 485341. 330,000 tested, 0.52% active. Potency, µM (top dose mostly 57.1 µM), most hits filed as inhibitors. AmpC nitrocefin hydrolysis, absorbance 480 nm, 0.0001% Triton; also: nearly all actives have a fitted effect of over 20% in size
#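 AmpC (5.3 nM in the dispensed reagent) in 20 mM phosphate pH 7.0 with 0.01% (detergent screen) or 0.0001% Triton X-100 was preincubated with compounds for 15 min at room temperature. Nitrocefin was then added from an 800 uM solution, and hydrolysis was followed at 480 nm.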
# Vaccinia mCherry – inhibitors of vaccinia virus infection (mCherry reporter signal); Vaccinia virus mCherry reporter infection, fluorescence; Potency, µM (doses to about 36.5 µM), most hits filed as inhibitors; 310,000 tested, 0.63% active; AID 720579; calls by dose curve; tested in A549 cells; also: nearly all actives have a fitted effect of over 35% in size
# A number is an active result; n = inactive; u = inconclusive; x = no result shown; [ ] = dose if it differs, or a comment. Unless noted, calls follow the shape of the dose curve; as a rule, active = well fitted curve in the direction sought with a large enough effect; inconclusive = small, poorly fitted or top-dose-only effect, or another doubt; inactive = no such curve, though single readings can be large; an effect the other way counts as inactive or inconclusive.
SMILES,AmpC detergent,Vaccinia Venus,AmpC inh no detg,Vaccinia mCherry
CC12CC[C@H]3[C@@H](CCC4(O)C[C@H](O)CCC34/C=N/NC(=O)Cc3ccccc3)C1(O)CCC2C1=CC(=O)OC1 (stereo partly drawn),n,u,n,u
COc1cc(OC)c(OC)cc1CN1CCC(n2cc(C(=O)N3CCCCC3)nn2)CC1,x,n,x,n
CCC(=O)N[C@@H]1c2ccccc2C2(CCN(Cc3ccccn3)CC2)[C@H]1OC,x,n,x,n
Cc1cccc2cc(CN(C(=O)c3ccc(N4CCCCC4)cc3)C3CC3)c(N3CCC(O)CC3)nc12,x,n,x,n
COc1cccc(-c2ccnc(-n3ncc(C(=O)NCC4(N5CCCCC5)CCCC4)c3C)n2)c1,x,n,x,n
COCc1ccc(CN2Cc3cc(Cl)ccc3OC(C)C2)o1 (stereo not drawn),x,n,x,n
Cc1cc2oc(=O)cc(CSc3nc(N)cc(N)n3)c2cc1C(C)C,n,n,2.8µM,n[1.46 µM]
Cc1nn(-c2ccccc2)c(C)c1/C=N/NC(=O)CSc1nnc(SCc2cccc3ccccc23)s1,n,n,2.24µM,n
COc1cccc(/C=N/NC(=O)c2ccoc2C)c1O,n,u,n,4.5µM
CC(=O)OC1CCC2(C)C(CC(=O)C3C2CCC2(C)C(OC(C)=O)CCC32)C1 (stereo not drawn),x,n,x,n
Cc1csc(SCC(=O)NCC2Cc3cc(-c4cncnc4)ccc3O2)n1 (stereo not drawn),x,n,x,n
COC(=O)C(CC(=O)c1ccc(Cl)cc1)c1ccc(C(C)C)cc1 (stereo not drawn),n,n,0.25µM,x
COc1cc(CNc2ncnc3c2ncn3[C@H]2CN(Cc3ccc(-c4ccccc4)cc3)C[C@@H](CO)O2)cc(OC)c1OC,x,u,x,13µM
NS(=O)(=O)c1cccc(NC(=O)CSc2nc3nc(-c4cccs4)cc(C(F)(F)F)c3c(=O)[nH]2)c1,n,n[7.34 µM],16µM,n[7.34 µM]
Cc1c(Cl)c([N+](=O)[O-])nn1Cc1ccc(C(=O)N/N=C\c2cccc(Br)c2)o1,n,28.2µM,n,x
CCC1(C2CCN(Cc3ccoc3)CC2)NC(=O)N(CC2COc3ccccc3O2)C1=O (stereo not drawn),x,n,x,n
O=C(Nc1ccc(-c2cn3ccsc3n2)cc1)C1COc2ccccc2O1 (stereo not drawn),u,u,15.8µM,u
NC1=NC[C@H](c2ccccc2)N1CCc1cc(C(F)(F)F)cc(C(F)(F)F)c1,n,10µM,n,10µM
C=C1CC(COc2ccc3c(C)c(Cl)c(=O)oc3c2)(c2ccccc2)OC1=O (stereo not drawn),x,11µM,x,10µM
CC(C)(CNC(=O)c1cnn(-c2nccc(-c3cc4ccccc4o3)n2)c1C1CC1)N1CCOCC1,x,n,x,n
O=C([C@@H]1C[C@@H](Sc2nc3ccccc3[nH]2)CN1CC1CCCCC1)N1CCOCC1,x,n,x,n
NC(N)=N/N=C/c1ccc(N(c2ccccc2)c2ccccc2)cc1,n,10µM,n,u
O=C(CCc1ccccc1)N/N=C/c1cc(Br)ccc1O,n,u,n,13µM
CCC[C@H](CN[C@@H](CNC)[C@H](C)O)NCCc1ccc(OC)cc1,n,n,n,n
Cc1ccc2cc(C#N)c(NCCNC(=S)NCCCN(C)C)nc2c1C,n,13µM,n,u
SMILES,AmpC detergent,Vaccinia Venus,AmpC inh no detg,Vaccinia mCherry
CCn1nc(C)cc1C(=O)NCC1CCC2(CCN(Cc3ccccc3F)CC2)O1 (stereo not drawn),x,n,x,n
COC(=O)c1ccccc1C(=O)NCC1Cc2cc(-c3nc(C)cnc3C)ccc2O1 (stereo not drawn),x,n,x,n
CCOC(=O)[C@]12Cc3cc(Cl)ccc3[C@H]1N(C1CCCCC1)C(=O)c1cc(OC)ccc12,x,3.55µM,x,u
OCCN1CCN(c2ncnc3nc[nH]c23)CC1,u,n,44.7µM,n
O=C(CSc1ncccn1)NCC1Cc2cccc(-c3ncccn3)c2O1 (stereo not drawn),x,n,x,n
CCC1(C2CCN(C(=O)c3cc4ccccc4o3)CC2)NC(=O)N(CCc2scnc2C)C1=O (stereo not drawn),x,n,x,n
CCOC(=O)c1sc(NC(=O)Cn2nnc3sc4c(c3c2=O)CCC(C(C)(C)C)C4)nc1C (stereo not drawn),n,n,3.5µM,n
CCn1c(-c2cccc(OC)c2)nc2cc(NC(C)=O)cc(C(=O)N3CCC[C@H]3C(=O)OC)c21,x,n,x,n
O=C(c1ccccc1C(F)(F)F)N1CCOc2c(cc(-c3nc4ccccc4s3)cc2OC2CCOC2)C1 (stereo not drawn),x,u,x,n
C/C(=N\Nc1ccc(Cl)c(Cl)c1)c1ccc(-n2ccnc2)cc1,n,n,14µM,n
COc1cccc(/C=N/NC(=O)c2ccncc2)c1OC(=O)c1ccc(Br)cc1,n,n,n,4.5µM
COc1ccc(C[C@H]2CN3C(=NC[C@@H]3Cc3ccc(O)cc3)N2CCNC(=O)c2ccc(C)c(Br)c2)cc1,n,u,n,u
Cc1ncc2c(c1CNS(=O)(=O)c1cccs1)CCN(C(=O)/C=C/c1cc(F)cc(F)c1)C2,x,n,x,n
Cc1nnc(NC(=O)CC(CN(C)S(=O)(=O)c2ccccc2)c2ccccc2)s1 (stereo not drawn),u,n,n,n
CC(C)c1c(C(=O)NCC2(N3CCOCC3)CCCC2)cnn1-c1nccc(-c2cccs2)n1,x,n,x,n
CC(=O)C1=C(C)OC(N)=C(C#N)C1c1cc2cc(C)c(C)cc2nc1Cl (stereo not drawn),n,x,0.32µM,x
Cc1ccc(S(=O)(=O)N2CCN(c3nc(-c4cscn4)nc4ccccc34)CC2)cc1,x,n,x,n
C#CCOCCOCCOCCNc1nc(N2CCN(C(=O)CCCCCCCCCCNC(=O)Cn3cc(CCCCCN)nn3)CC2)nc(N2CCN(C(=O)CCCCCCCCCCNC(=O)[C@H]([C@@H](C)CC)n3cc(CCCCCN)nn3)CC2)n1,n,10µM,n,u
COc1ccc(CC(N)c2csc(NC(=O)Nc3ccc(F)cc3)n2)cc1 (stereo not drawn),x,n,x,n
Cc1csc(SCC(=O)Nc2cccc3nsnc23)n1,n,u,0.224µM,x
CCCS(=O)(=O)NCc1c(C)ncc2c1CCN(C(=O)c1ccc(Cl)cc1)C2,x,n,x,n
Cc1ccc(C(=O)NCCN2C3=NC[C@@H](Cc4ccccc4)N3C[C@H]2Cc2ccc(O)cc2)cc1Br,n,u,n,n
Cc1c(C(=O)N2CCN(C(C)C)CC2)sc2ncnc(NCc3ccco3)c12,x,n,x,n
COc1ccc(C(=O)NC(=S)NNC(=O)c2ccccc2C)cc1,x,u,x,n
Cc1onc(-c2ccccc2)c1C(=O)NC1C(=O)N2C(C(=O)O)C(C)(C)S[C@@H]12 (stereo partly drawn),x,n,x,n
SMILES,AmpC detergent,Vaccinia Venus,AmpC inh no detg,Vaccinia mCherry
CC(=O)OC1CCC23C(=O)OC45CCC(C6=CC(=O)OC6)C4(C)CCC2C5CCC3(O)C1 (stereo not drawn),x,1.3µM,x,1.8µM
COc1cc2nc(CC(O)c3nc4cc(OC)c(OC)cc4[nH]3)[nH]c2cc1OC (stereo not drawn),x,n,x,n
CC(C)(O)/C=C/C(=O)C(C)(O)C1C(O)CC2(C)C3CC=C4C(C=C(O)C(=O)C4(C)C)C3(C)C(=O)CC12C (stereo not drawn),x,28.2µM,x,7.94µM
COC(=O)c1ccc(CN(c2ccc(C(=O)O)c(O)c2)S(=O)(=O)c2ccc(Cl)c([N+](=O)[O-])c2)cc1,n,n,7.9µM,n
CC1SC(=S)N(c2ccc(N(C)C)cc2)C1=O (stereo not drawn),n,n,n,11µM
C=C1C(=O)O[C@@H]2[C@H]1[C@@H](OC(=O)/C(C)=C/C)C/C(C)=C\C(=O)/C=C(\C)[C@@H]2O,n,11µM,n,u
O=C(C[C@H]1C/C=C\C[C@H](NC(=O)OCC2c3ccccc3-c3ccccc32)C(=O)O[C@H](c2ccccc2)CNC1=O)N[C@H](CO)Cc1ccccc1,x,13µM,n,10µM
CCN(CC)c1ccc(/C=N/NC(=O)CCC(=O)NCc2ccccc2)c(O)c1,n,u,n,10µM
Cc1cc(O)c(C=O)c2c1C(=O)Oc1c(COC(=O)/C=C/C(=O)O)c(O)c(C(=O)O)c(C)c1O2,x,n,x,n
CCc1cc2c(=O)c(-c3cscn3)coc2c(CN(C)C)c1O,u,n,n,x
O=C(Nc1ccccc1O)c1ccc(NS(=O)(=O)c2cccc3cccnc23)cc1,n,n,16µM,u
O=S1(=O)CCOC[C@H](c2ccccc2)N1Cc1ccc(Cl)c(Cl)c1,x,n,x,n
COC(=O)c1cc(S(=O)(=O)C(C)C)c(S(C)=O)s1 (stereo not drawn),n,u,n,10µM
Cc1ccc(SCc2cc(=O)[nH]c(/N=C(\N)Nc3ccccc3Sc3ccccc3)n2)cc1,u,n,n,n
